# High-throughput results (PubChem)
# L3MBTL1 block – qHTS Assay for the Inhibitors of L3MBTL1; AlphaScreen L3MBTL1–H3K9me1 peptide binding; 230,000 compounds, 0.66% hits; AID 485360, 2010; Potency, µM (highest dose often 57.1 µM), for the others: at the highest dose activity, negative = inhibition, most hits filed as inhibitors; Lethal(3)malignant brain tumor-like protein 1 (Homo sapiens), Q9Y468; also: % is scaled to controls: 0 for no effect and ±100 for the full control effect; nearly all actives have a fitted effect of over 60% in size
# Target sequence (Q9Y468 whole entry, looked up): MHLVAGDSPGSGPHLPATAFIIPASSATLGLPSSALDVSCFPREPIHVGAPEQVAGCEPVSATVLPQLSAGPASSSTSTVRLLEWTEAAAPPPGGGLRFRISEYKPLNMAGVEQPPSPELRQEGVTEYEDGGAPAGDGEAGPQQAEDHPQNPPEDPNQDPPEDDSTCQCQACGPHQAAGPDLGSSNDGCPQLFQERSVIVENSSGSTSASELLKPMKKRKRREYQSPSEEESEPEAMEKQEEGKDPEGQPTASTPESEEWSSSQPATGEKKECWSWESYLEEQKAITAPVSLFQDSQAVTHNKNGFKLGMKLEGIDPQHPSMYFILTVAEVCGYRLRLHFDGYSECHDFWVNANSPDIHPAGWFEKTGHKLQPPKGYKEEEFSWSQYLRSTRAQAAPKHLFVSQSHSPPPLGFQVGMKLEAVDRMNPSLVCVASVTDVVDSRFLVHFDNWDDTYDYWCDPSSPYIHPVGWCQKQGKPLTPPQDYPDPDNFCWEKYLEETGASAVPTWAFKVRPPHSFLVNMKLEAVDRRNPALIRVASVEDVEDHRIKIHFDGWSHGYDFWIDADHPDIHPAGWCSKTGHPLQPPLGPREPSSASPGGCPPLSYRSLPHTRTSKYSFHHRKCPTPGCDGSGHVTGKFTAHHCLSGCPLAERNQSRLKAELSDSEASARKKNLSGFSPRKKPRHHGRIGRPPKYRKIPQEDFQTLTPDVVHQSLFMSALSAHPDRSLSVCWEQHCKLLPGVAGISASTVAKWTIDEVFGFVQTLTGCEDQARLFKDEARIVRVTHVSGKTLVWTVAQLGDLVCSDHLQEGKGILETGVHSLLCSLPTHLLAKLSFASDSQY
#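 L3MBTL1 50 nM + b-AHA-H3(1-15)K9me1 75 nM, 30 min RT; compound added, 30 min RT; streptavidin donor/Ni-chelate acceptor beads 10 ug/mL each final, 30 min RT dark; AlphaScreen read.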
# HP1b binding inh – HTS for Inhibitors of HP1-beta Chromodomain Interactions with Methylated Histone Tails; 390,000 compounds, 0.56% hits; AlphaScreen HP1-beta / biotin-H3K9me3 peptide binding; Potency, µM (doses to about 114 µM), without a hit: at the top dose activity change, negative = inhibition, usual class: inhibitors; also: nearly all actives have a fitted effect of over 70% in size
#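 Compound inhibition of the preformed complex between 50 nM HP1-beta and 50 nM biotinylated H3K9me3 peptide was read by AlphaScreen. Buffer was PBS pH 7.4 with 0.01% Tween-20. Incubations ran 30 min at room temperature, with 10 ug/mL donor/acceptor beads.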
# JMJD2A Tudor – qHTS Assay for Inhibitors of JMJD2A-Tudor Domain | Potency, µM (series often up to 114 µM), for the others: top-dose activity change, negative = inhibition, actives largely listed as inhibitors | Lysine-specific demethylase 4A (Homo sapiens), O75164 | AID 504339, 2011 | AlphaScreen JMJD2A-Tudor / H3K4me3 peptide binding | 390,000 compounds, 4.4% hits; also: % is scaled to controls: 0 for no effect and ±100 for the full control effect; nearly all actives have a fitted effect of over 50% in size
# Sfp PPTase inh – qHTS Assay for Inhibitors of Bacillus subtilis Sfp phosphopantetheinyl transferase (PPTase) | 4'-phosphopantetheinyl transferase ffp (Bacillus subtilis), Q9F4F7 | Biochemical Sfp PPTase activity, qHTS | Potency, µM, without a hit: largest response in the series, negative = inhibition, hits mostly inhibitors | 310,000 compounds, 3.5% hits | AID 1490, 2009;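 also: the enzyme is Sfp with the accession as filed and its product quenches rhodamine fluorescence; 0% = enzyme reaction without inhibitor and -100% = no enzyme wells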
#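 Sfp 15 nM + cpd, 15 min RT; start w/ rhodamine-CoA 5 uM, BHQ-2-YbbR 12.5 uM (final); 50 mM Hepes pH 7.6, 10 mM MgCl2, 0.01% NP-40, 0.01% BSA; read 525/598 nm at 0 and 30 min.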
# BAZ2B inh – qHTS Assay for Inhibitors of BAZ2B | Potency, µM (series often up to 114 µM), for inactives: at the top dose activity change, negative = inhibition, actives largely listed as inhibitors | Bromodomain adjacent to zinc finger domain protein 2B (Homo sapiens), Q9UIF8 | 360,000 compounds, 4.4% hits | AlphaScreen BAZ2B-H3K14Ac peptide displacement | AID 504333, 2011; also: % is scaled to controls: 0 for no effect and ±100 for the full control effect; nearly all actives have a fitted effect of over 60% in size
#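 Protein-peptide AlphaScreen: BAZ2B 50 nM, b-H3K14Ac 50 nM, 1x PBS pH 7.4 + 0.01% Tween-20. Preincubation 30 min RT; cpd 30 min RT (top 110 uM); beads 20 min RT, light-protected.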
# G9a block – qHTS Assay for Inhibitors of Histone Lysine Methyltransferase G9a; Potency, µM (doses to about 102 µM), for inactives: top-dose activity, negative = inhibition, most hits filed as inhibitors; Histone-lysine N-methyltransferase EHMT2 (Homo sapiens), Q96KQ7; G9a H3K9 monomethylation, AlphaScreen, 2 h; 350,000 compounds, 8.8% hits; also: % is scaled to controls: 0 for no effect and ±100 for the full control effect; nearly all actives have a fitted effect of over 75% in size
#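 Enzyme 20 nM + cpd, 15 min RT; add b-H3K9 pep 500 nM / SAM 20 uM; 2 h RT; anti-H3K9me1 Ab 0.5 ug/mL + SA donor / anti-rabbit acceptor beads 20 ug/mL each, 10 min; AlphaScreen read.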
# Starred values were filed as active, the others as inactive; ? = inconclusive; · = no result shown; ! = a repeat was not active; [ ] = another dose, or the depositor's remark. A selection: hits, their analogues and other compounds. The true share with any hit is near 12%. Calls follow the shape of the dose curve; as a rule, active = well fitted curve in the direction sought with a large enough effect; inconclusive = small, poorly fitted or top-dose-only effect, or another doubt; inactive = no such curve, though single readings can be large; an effect the other way counts as inactive or inconclusive. Potency is read from the fitted curve at half-maximal effect.
SMILES,L3MBTL1 block,HP1b binding inh,JMJD2A Tudor,Sfp PPTase inh,BAZ2B inh,G9a block
O=C1CC(c2nnc(Cc3ccccc3Cl)o2)CN1c1ccccc1 (stereo unspecified),·,4%,9%,·,-3%,-40%[59 µM]
NC(=O)C1CCN(c2cc(Cl)nc(N)n2)CC1,8%,-24%,10µM*,-16%,-19%,-3%
CC(C)(C)C(=O)Nc1sc2c(c1C#N)CCN(Cc1ccccc1)C2,-1%,33%,-1%,4%,6%,16%
CN1C(=O)C(O)(CC(=O)c2cccs2)c2ccccc21 (stereo unspecified),6%,54%,-12%,18%,-5%,-7%
COc1ccc(S(=O)(=O)C(C#N)c2nc3ccccc3nc2N2CCCC(C)C2)cc1 (stereo unspecified),-22%,?,?,5%,45µM*,?
CCOCCCN1C(=O)CN(C2CCCCCC2)C(=O)C1c1ccc(OC(C)C)c(OC)c1 (stereo unspecified),·,46%,-11%,·,-20%,-25%[59 µM]
CC(C)c1ccc(N(CC(=O)NC2CCCC2)C(=O)CCC(=O)Nc2ccccn2)cc1,·,8%,50µM*,10%,2%,18%
Cc1sc(N)nc1-c1ccc(Oc2ccccc2)cc1,-6%,-20%,?,0%,50µM*,?
CCCC(NC(=S)NCC1CCCO1)C12CC3CC(CC(C3)C1)C2 (stereo unspecified),·,13%,?,2%,-6%,13µM*
CCN(CC)CCCn1c(-c2ccccc2)nc2c(NCCOC)nc(C)nc21,·,·,·,27%,·,·
COC(=O)C1Cc2c([nH]c3ccccc23)CN1C(C)=O (stereo unspecified),·,-21%,-29%,-14%,-34%,50µM*
COc1ccc(CN=C(C)c2c(C(F)(F)F)[nH]n(-c3nc4ccccc4s3)c2=O)cc1,·,13%,-10%,9%,7%,-2%[59 µM]
CCCc1sc(N2CCCC(C(N)=O)C2)nc1-c1ccccc1 (stereo unspecified),-8%,?,28µM*,7%,?,-94%
COc1cccc(CS(=O)(=O)c2ccccc2)c1,·,·,·,7%,·,·
Cn1c(=S)n(C)c2ccccc21,-8%,62%,8%,13%,-18%,-7%[59 µM]
CC/C=C\C/C=C\C/C=C\C/C=C\C/C=C\C/C=C\CCC(=O)O,·,·,·,79µM*!,·,7.1µM*
Cc1cccc(-c2nsc(SCC(=O)NCc3ccc4c(c3)OCO4)n2)c1,-7%,39%,-3%[57.1 µM],-25%,5%,-8%
CNC(=S)N1CCN(c2nc(-c3ccc(Cl)cc3)cs2)CC1,2%,-11%,-14%,6%,0%,12%
CC(C)C(c1nnnn1C1CCCC1)N(C)C1CCCCC1 (stereo unspecified),·,19%,-2%,3%,-23%,?
COc1ccc2nc(C)cc(SCC(=O)N/N=C/c3cccc4ccccc34)c2c1,1%,14%,-21%,?,8%,9%[59 µM]
COc1ccc(C(C)C)cc1S(=O)(=O)NCCc1c(C)[nH]c2ccc(C)cc12,·,10%,50µM*,·,?,?
COc1ccccc1-c1ccc(/C=C2\C=CC(=O)O2)o1,-17%,-27%,?,?,50µM*,?
